From PubChem BioAssay (NCI)
This is part of a sample that, as a whole, favours compounds with a hit. Of some 83,000 tested, about 20% had one in any assay.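 Treatment: one concentration, 48 hours, 96-well format. Scoring: percent growth, with anything below 10 considered active.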 Calls of active or inactive are those of the source.

How the values were obtained:
Test in all cases: NCI-60 one-dose screen, 48 h (100 = growth as untreated, 0 = no growth, -100 = all killed)
Settings in all cases: 10 µM unless noted
[1] = tested on: NCI-H23 lung
[2] = tested on: NCI-H226 lung
[3] = tested on: NCI-H322M lung
[4] = tested on: HOP-62 NSCLC
[5] = tested on: NCI-H460 lung
[6] = tested on: HOP-92 NSCLC
[7] = tested on: NCI-H522 lung
[8] = tested on: A549/ATCC NSCLC
[9] = tested on: 786-0 renal
[10] = tested on: COLO 205 colon
[11] = tested on: DU-145 prostate
[12] = tested on: K-562 leukemia
[13] = tested on: MALME-3M melanoma
[14] = tested on: MDA-MB-231 breast
[15] = tested on: SF-268 CNS
[16] = tested on: SF-295 CNS
[17] = tested on: SF-539 CNS
[18] = tested on: UACC-257 melanoma
[19] = tested on: RXF 393 renal
[20] = tested on: M14 melanoma

Measured: growth

N=c1ccc2nc3c(cc(N)c4ccccc43)oc-2c1
inactive: [6] 21.7%
active: [1] -80.4% | [2] -61.3% | [3] -34.2% | [4] -97.7% | [5] -77.3% | [7] -70.1% | [8] -44% | [9] -90.7% | [10] -100% | [11] -100% | [12] -67.3% | [13] -91.5% | [14] -52.8% | [15] -59.2% | [16] -69.8% | [17] -98.9% | [18] -91.5%

Brc1ccc2[nH]cc(-c3nc(-c4c[nH]c5ncccc45)cs3)c2c1
inactive: [1] 47% | [2] 62.4% | [3] 42% | [4] 56.6% | [5] 15.7% | [6] 47.9% | [7] 25% | [8] 22.9% | [9] 10.4% | [10] 18.5% | [11] 39.8% | [14] 24.9% | [19] 21.8% | [15] 59% | [17] 50.9%
active: [12] 4.74% | [16] 5.5% | [18] -6.38% | [20] 8.64%

Fc1ccc2[nH]cc(-c3nc(-c4c[nH]c5ncccc45)cs3)c2c1
active: [5] 9.85% | [7] -7.49%
inactive: [1] 43.7% | [2] 47.4% | [3] 74.6% | [4] 47.6% | [6] 24.3% | [8] 31.1% | [9] 41.5% | [10] 45.1% | [11] 30.5% | [12] 16.9% | [14] 44.4% | [19] 55% | [15] 48.9% | [16] 17.8% | [17] 27.3% | [18] 53.8% | [20] 46.1%

CCCC(=O)N1CCCCC1CC (stereo not given)
inactive: [1] 111% | [2] 101% | [3] 127% | [4] 107% | [5] 97% | [6] 74.5% | [7] 99.9% | [8] 99.6% | [9] 104% | [10] 116% | [11] 106% | [12] 87.5% | [13] 118% | [14] 115% | [19] 115% | [17] 87.5% | [18] 90.6% | [20] 114%

COc1c(N)c2c(c([N+](=O)[O-])c1OC)C(=O)OC2
inactive: [1] 120% | [2] 110% | [3] 99.8% | [4] 107% | [5] 113% | [6] 92.3% | [7] 98.6% | [8] 96.1% | [9] 102% | [10] 116% | [11] 116% | [12] 119% | [14] 115% | [19] 112% | [15] 106% | [16] 107% | [17] 104% | [18] 102% | [20] 109%

CN(C)c1ccc(N)c2ccccc12
active: [1] -79.6% | [11] -96.4% | [13] -85.5% | [18] -2.3% | [20] -94.9%
inactive: [2] 47% | [3] 58.7% | [4] 74.1% | [5] 52.5% | [6] 105% | [7] 80.1% | [8] 49.5% | [9] 87.1% | [10] 19.6% | [12] 48.4% | [19] 111% | [15] 77% | [16] 43.4% | [17] 38.4%

NC(=O)[C@@H]1CC2CCC1C2 (stereo not given in full)
inactive: [1] 113% | [2] 103% | [3] 110% | [4] 103% | [5] 97.2% | [6] 71.1% | [7] 108% | [8] 110% | [9] 101% | [10] 107% | [11] 50.4% | [12] 45.5% | [13] 101% | [14] 123% | [19] 110% | [17] 91.9% | [18] 111% | [20] 118%

CCOc1ccc(NC(=O)c2ccccc2-c2ccccc2C(=O)O)cc1
inactive: [1] 109% | [2] 104% | [3] 106% | [4] 106% | [5] 113% | [6] 106% | [7] 104% | [8] 107% | [9] 105% | [10] 113% | [11] 106% | [12] 90.2% | [14] 107% | [19] 114% | [15] 105% | [16] 115% | [17] 117% | [18] 112% | [20] 113%

COC1=C(Br)C(=O)C(OC)=C(Br)C1=O
inactive: [1] 105% | [2] 102% | [3] 98.1% | [4] 111% | [5] 106% | [6] 153% | [7] 86.3% | [8] 102% | [9] 103% | [10] 110% | [11] 109% | [12] 31.7% | [13] 102% | [19] 119% | [15] 111% | [16] 111% | [17] 108% | [18] 94.4% | [20] 105%

C/C(=N\Nc1cc(C)c2ccccc2n1)c1ccccn1
active: [2] -2.65% | [3] -2.12% | [5] -44.7% | [6] -13.9% | [7] -25.7% | [8] -0.781% | [9] -63.9% | [10] 3.41% | [12] -41.4% | [13] -77.9% | [14] -28.7% | [19] -77.4% | [15] -6.64% | [17] -53.8% | [18] -62.1% | [20] -81.4%
inactive: [1] 14% | [4] 15.1% | [11] 18.3%

O=C(/C=C/c1cccc(O)c1)c1ccccc1O
inactive: [1] 86.8% | [2] 98.2% | [3] 98.4% | [4] 94.4% | [5] 88.2% | [6] 68.6% | [8] 96.6% | [9] 103% | [10] 104% | [11] 83.2% | [12] 80% | [14] 80.3% | [19] 89.9% | [15] 94.2% | [16] 98.6% | [17] 102% | [18] 86.8% | [20] 96.4%
active: [7] -37.3%

O=C(N/N=C\c1c(O)ccc2ccccc12)C1CC1
inactive: [1] 36.4% | [2] 79.6% | [3] 33.7% | [4] 55.8% | [5] 32.9% | [6] 43.1% | [7] 11.6% | [8] 58.4% | [9] 49.6% | [10] 96.3% | [11] 69.1% | [12] 34% | [14] 38.5% | [19] 50.4% | [15] 42.3% | [16] 30% | [17] 33.2% | [18] 11.2% | [20] 39.9%
